According to PubChem BioAssay (NCI):
About 83,000 compounds went through this panel and 20% of them were active in at least one assay; those are over-represented in the sample as a whole.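 How to read the values: 0–100, growth inhibition (40 = 60% inhibited); 0, no net growth; -100 to 0, cell death (-40 = 40% of starting cells died; -100 = all dead).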 Activity calls are given as the source filed them. How the source made its calls: active means growth percent below 10; inactive means the rest.

Key:
Assay in all cases: NCI-60 one-dose screen, 48 h (100 = growth as untreated, 0 = no growth, -100 = all killed)
Details in all cases: 10 µM unless noted
[1] = system: EKVX NSCLC
[2] = system: SN12C renal
[3] = system: UO-31 renal
[4] = system: TK-10 renal
[5] = system: CAKI-1 renal
[6] = system: A498 renal
[7] = system: CCRF-CEM leukemia
[8] = system: MOLT-4 leukemia
[9] = system: ACHN renal

Measured: growth

O=C(COc1ccc(/C=C2\Cc3ccccc3C2=O)cc1)c1ccc(Cl)cc1
active: [3] -7.83%
inactive: [1] 101% | [2] 98.9% | [4] 133% | [5] 78.2% | [6] 108% | [7] 95.2% | [8] 95.9%

C=C1CC[C@@H]2[C@](C)(COC(C)=O)[C@H](OC(C)=O)CC[C@@]2(C)[C@@H]1CC(NCc1ccccc1)C1=CCOC1=O (some centres not stated)
active: [8] -3.86%
inactive: [1] 53.9% | [2] 58.2% | [3] 29.1% | [9] 46.4% | [5] 49.6% | [6] 56.2% | [7] 20.9%

O=[N+]([O-])c1ccc(NS(=O)(=O)c2ccc(Cl)c(Cl)c2)cc1
inactive: [2] 60.9% | [3] 70% | [4] 94.3% | [9] 94% | [5] 65.2% | [6] 55.9% | [8] 81.3%

CC1(C)CC2(C)CC(=O)C1C(C(=O)O)C2C(=O)O (configuration not stated)
inactive: [1] 121% | [2] 105% | [3] 98% | [9] 97.2% | [5] 114% | [6] 111% | [7] 99.4% | [8] 94.3%

O=C1/C=C/[C@@H](O)[C@@H]2C[C@@H](O)C[C@H]2/C=C/CCC[C@H](CO)O1
inactive: [1] 36.4% | [2] 43.9% | [3] 11.2% | [9] 19.8% | [5] 17.9% | [7] 22.3%
active: [6] -30.3% | [8] -16.9%

COc1ccc(-c2cc(-c3cccnc3)nc3sc(C(=O)Nc4ccccc4)c(N)c23)cc1OC
inactive: [2] 57.2% | [3] 32.2% | [9] 41.1% | [5] 46.7% | [6] 65.1% | [7] 36.9% | [8] 32.1%

COc1ccccc1NC(=O)c1sc2nc3c(cc2c1N)C(=O)CCC3
inactive: [2] 70.2% | [3] 70.5% | [9] 70.4% | [5] 52.7% | [7] 67.7% | [8] 89.6%
active: [6] -5.03%

CCCCOP(=O)(OCCCC)C(C(=O)OCC)C(CC(=O)OCC)C(=O)OCC (configuration not stated)
inactive: [2] 100% | [3] 91.9% | [9] 93.2% | [5] 98.4% | [6] 97.8% | [8] 109%

O=C1c2cc3c(cc2-c2c1c1ccc(Cl)cc1c(=O)n2CCCNCCO)OCO3
active: [1] -65.3% | [2] -66.6% | [3] -81.7% | [9] -87.5% | [5] -80% | [6] -94.4% | [7] -24.9% | [8] -34.5%

COc1cc(/C=C2\CN(S(=O)(=O)c3ccc(C)cc3)C/C(=C\c3cc(CN4CCOCC4)c(O)c(OC)c3)C2=O)cc(CN2CCOCC2)c1O
active: [2] -19.3% | [3] -89.3% | [9] -82.4% | [5] 9.3% | [7] 8.78% | [8] 4.35%
inactive: [1] 11.6% | [6] 36.5%

O=C1/C(=C/c2cccc(Cl)c2)CCc2ccccc21
inactive: [2] 95.9% | [3] 76.1% | [4] 85.9% | [9] 103% | [5] 76.9% | [8] 83.3%

COc1cccc(N2CCN(CC(=O)N3CCN(c4nnc(-c5ccc(Cl)cc5)c(-c5ccc(Cl)cc5)n4)CC3)CC2)c1
inactive: [1] 57% | [2] 76.7% | [4] 93.8% | [9] 57.1% | [5] 92.2% | [6] 55.4% | [7] 43.2% | [8] 28.4%

CCCCCCCCN(CCO)CCCCCCCC
inactive: [2] 104% | [3] 80.2% | [4] 109% | [9] 96.6% | [5] 109% | [6] 111% | [7] 99.4% | [8] 90.7%

CCN(CC)CCCCCCCNc1c2ccc(Cl)cc2nc2ccc(OC)cc12
active: [1] -6.42% | [2] 0.458% | [3] -52% | [9] -39.1% | [6] -92.1% | [7] 0.0912% | [8] -11.3%

CC(=O)/C(=C/c1ccc(Cl)cc1)C(=O)c1ccccc1
inactive: [2] 85.4% | [3] 65.5% | [4] 101% | [9] 99.4% | [5] 85.2% | [8] 62%

COc1cc(Cl)cc(-c2nn(-c3cccc(NC(=O)c4cc(C(F)(F)F)cc(C(F)(F)F)c4)c3)cc2-c2ccncc2)c1
active: [6] -1.74%
inactive: [2] 69.8% | [3] 54.3% | [9] 58.2% | [5] 68.6% | [7] 57.1% | [8] 55.3%

CCOC(=O)c1cnc2c(C)cc(C)cc2c1NCCCN(C)C
active: [5] -7.71% | [8] 5.24%
inactive: [1] 41% | [2] 37.6% | [4] 30.7% | [9] 28.7% | [6] 64.5% | [7] 19.8%

CN1CCN(CCCCCN=c2cc3c(=O)n(CCCCCN4CCN(C)CC4)c(=O)c4c(NCCCCCN5CCN(C)CC5)cc5c(O)n(CCCCCN6CCN(C)CC6)c(=O)c2c5c4-3)CC1
active: [1] -11.4% | [2] 5.16%
inactive: [3] 115% | [9] 88.5% | [5] 102% | [6] 95.6% | [7] 13.9% | [8] 25.2%

Cc1cc(C)cc(S(=O)(=O)n2ccc(-c3ccc4c(c3)CCC(C)(C)O4)n2)c1
inactive: [2] 88% | [3] 75% | [9] 92.8% | [5] 72.5% | [6] 63% | [7] 96.3% | [8] 91.4%

COc1ccc(/C=C2\CCc3ccccc3C2=O)cc1
inactive: [2] 94.5% | [3] 87.5% | [4] 79.8% | [9] 111% | [5] 50.8% | [8] 73.9%

O=C(Nc1ccccc1S)c1ccccc1
inactive: [1] 94.6% | [2] 95.2% | [3] 91.8% | [6] 86.5% | [7] 106% | [8] 82%

COc1cc(/C=C/c2cc(/C=C/c3ccc(O)c(OC)c3)n(C(=O)c3ccc(Cl)cc3)n2)ccc1O
active: [3] 0.559% | [6] 7.49% | [7] 0.628% | [8] 5.8%
inactive: [2] 13.6% | [9] 11.5% | [5] 17.9%

O=C1CNc2cc(Cl)ccc2N1
inactive: [1] 89.1% | [2] 103% | [3] 81.6% | [9] 98.6% | [5] 97.8% | [6] 97.3% | [7] 93.3% | [8] 87.4%

CN(C)CCCNc1nn2c(=O)c3ccccc3nc2c2ccccc12
inactive: [1] 53.5% | [2] 58.3% | [4] 75.3% | [9] 29.9% | [5] 20.8% | [6] 92% | [7] 30.3%
active: [8] -19.6%

COc1cc(NC(C)CCCN)c2nc(C)ccc2c1Oc1ccc(F)cc1 (configuration not stated)
inactive: [1] 75.1% | [2] 69.9% | [3] 45.4% | [9] 84.6% | [5] 75.9% | [6] 60.4% | [7] 78.2% | [8] 63.1%

O=C1/C(=C/c2ccccc2Cl)CCc2ccccc21
inactive: [2] 94.6% | [3] 97.4% | [4] 89.4% | [9] 112% | [5] 81.8% | [8] 90.9%

COc1ccc(CC(=O)Nc2nn3c(-c4cc(C(F)(F)F)cc(C(F)(F)F)c4)nnc3s2)cc1
inactive: [1] 67.4% | [2] 64.7% | [3] 74% | [9] 81.9% | [5] 46.2% | [6] 79.9% | [7] 49.9% | [8] 65.7%

c1cc[n+](Cc2ccnc3ccccc23)cc1
inactive: [2] 102% | [3] 73.6% | [9] 94.2% | [5] 91.1% | [6] 109% | [8] 108%

Nc1nc2c(c(=O)[nH]1)C1(C(=O)Nc3ccccc31)c1c(nc(N)[nH]c1=O)N2
inactive: [1] 104% | [2] 103% | [3] 86.7% | [9] 105% | [5] 102% | [6] 108% | [7] 105% | [8] 90%

COc1ccccc1-n1c(-c2ccc(O)cc2C)cn2c3c(=O)[nH]c(=O)n(C)c3nc12
inactive: [1] 98.7% | [2] 75% | [3] 74.2% | [9] 74% | [5] 79.4% | [6] 80.2% | [7] 106% | [8] 81.4%

O=C(Nc1cccc(-n2cc(-c3ccncc3)c(-c3cc(O)cc(Cl)c3)n2)c1)Nc1ccc(Cl)c(Cl)c1
inactive: [2] 14.9%
active: [3] -41.3% | [9] 6.85% | [5] 5.31% | [6] -2.98% | [7] 4.11% | [8] -27.1%

O=C1/C(=C/c2ccc(F)cc2)Cc2ccccc21
inactive: [2] 99.5% | [3] 92.5% | [4] 96.7% | [9] 98.2% | [5] 113% | [8] 98.3%

Cc1[nH]ccc2cc3nc4ccccc4c3cc12
inactive: [1] 30.7% | [2] 27.8% | [9] 15.4% | [5] 52% | [7] 17.1%
active: [3] 8.89% | [6] 4.99% | [8] 8.62%

Cc1ccc(NC(=O)c2sc3nc4c(cc3c2N)C(=O)CCC4)cc1
inactive: [2] 87.8% | [3] 84.8% | [9] 89.9% | [5] 56.6% | [7] 70.9% | [8] 95.9%
active: [6] -3.97%
